Pf growth 48h: inhibits P. falciparum growth in the first generation, 48 h; P. falciparum luciferase growth in erythrocytes, 48 h; Potency, µM (titrated, usually from 28.7 µM), hits mostly inhibitors; 5.9% of 310,000 active; AID 504832
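In quantitative HTS format, infected erythrocytes bearing luciferase-reporter parasites were treated for a single generation at 37 C. Luminescence after adding detection reagent served as the growth measure.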
Cycloheximide cs: counter-screen hit for Shiga toxin inhibitors, cycloheximide | cell reporter, cycloheximide protein synthesis inhibition counterscreen | max response, % | 12% of 300,000 active | AID 2314; in the data active = max response mostly above about 13%, no sharp cut-off; inactive = mostly below about 14%; also: read at 38.3 µM for the half of the compounds with a filed dose
Shiga inhibitor: Shiga toxin inhibition | Vero cells, Shiga toxin protein synthesis inhibition reporter | inhibition, % at 38.7 µM | 9.2% of 290,000 active | AID 2315; in the data active = inhibition mostly above about 28%, no sharp cut-off; inactive = mostly below about 43%
Sm TGR block: inhibitors of Schistosoma mansoni thioredoxin glutathione reductase; Q962Y6; Potency, µM (top dose mostly 114 µM), actives largely listed as inhibitors; 3% of 360,000 active; purified TGR, DTNB reduction, TNB absorbance 405 nm; also: nearly all actives have a fitted effect of over 60% in size
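TGR 20 nM + NADPH 100 uM (dispensed conc.), cpd preinc 15 min RT; start with NADPH (500 uM addition) then DTNB (15 mM addition). Kinetic TNB absorbance, 405 nm filter. Four-parameter Hill fit across titration.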
Pf growth 96h: P. falciparum growth inhibition at 96 hour, primary screen for plastid delayed-death inhibitors; AID 504834; 6.9% of 320,000 active; P. falciparum luciferase reporter growth, 96 h; Potency, µM (doses to about 28.7 µM), actives largely listed as inhibitors
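96 h incubation, 37 C, 5% CO2, of luciferase-reporter P. falciparum-infected RBCs (2% hematocrit, 0.05% parasitemia final) with test compounds; endpoint luminescence.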
NS1 function inh: inhibitors of influenza NS1 protein function; Potency, µM (titrated, usually from 46.1 µM); 0.4% of 270,000 active; calls by dose curve; also: actives are rising curves; nearly all actives have a fitted effect of over 50% in size
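Growth recovery, yeast-based: influenza A NS1 expressed in S. cerevisiae causes slow growth, and suppressors are detected by OD600. The parent strain without NS1 is used as positive control.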
Of the large screens only hits and unclear results are named; the others gave an inactive call. This is a sample that favours compounds with a hit; in the whole collection about 21% have one here. Unless noted, calls follow the shape of the dose curve; as a rule, active = well fitted curve in the direction sought with a large enough effect; inconclusive = small, poorly fitted or top-dose-only effect, or another doubt; inactive = no such curve, though single readings can be large; an effect the other way counts as inactive or inconclusive.

CC(=O)c1c(N2CCN(Cc3ccccc3)CC2)[nH]c(-c2ccccc2)nc1=S	Pf growth 48h 4.7µM
CN(C)CCN(C(=O)c1cccc2ccccc12)c1nc2cc3c(cc2s1)OCO3	Pf growth 48h 9.28µM, Pf growth 96h inconclusive
Cn1cnc([N+](=O)[O-])c1S(=O)(=O)c1ccc(Cl)cc1	Sm TGR block 0.1µM
Cc1cc(C)c2oc(=O)cc(CN3CCN(Cc4ccccc4)CC3)c2c1	Pf growth 48h 11.7µM, Pf growth 96h inconclusive
C/C=C1\COC(C(=O)NCCOCCO)(C(F)(F)F)C=C1C=C1CCCCC1 (stereo unspecified)	none (no result: Pf growth 48h, Sm TGR block, Pf growth 96h, NS1 function inh)
Cc1ccc2nc(-c3ccncc3)[nH]c2c1	Cycloheximide cs 46.9, Shiga inhibitor 83.2
O=C(Nc1nccs1)c1cccc(NC(=O)C(F)(F)F)c1	Cycloheximide cs 18, Shiga inhibitor 73
CC1(C)Cc2c(c(-c3ccco3)nc3sc4c(NCC5CCCO5)ncnc4c23)CO1 (stereo unspecified)	Sm TGR block 79.4µM, Pf growth 96h inconclusive
OCC1(O)OC[C@@H](O)[C@H]1O (stereo partly specified)	none
O=C(Cn1ccc([N+](=O)[O-])n1)N1CCc2ccccc21	none
O=C(OCc1cn(Cc2ccccc2)nn1)c1ccccc1	none
O=Cc1sc(=O)n(Cc2cccc(C(=O)O)c2)c1Cl	none
CC(C)=CC1C=C(C)C(C)C2C(=O)NNC(=O)C12 (stereo unspecified)	none (no result: Pf growth 48h)
CC1CCN(C(=O)CCNS(=O)(=O)c2ccc(Cl)cc2)CC1	none
CC1CCCN(C2=C(NS(=O)(=O)c3ccc(Cl)cc3)C(=O)c3ccccc3C2=O)C1 (stereo unspecified)	Pf growth 48h inconclusive, Cycloheximide cs 22, Shiga inhibitor 40, Pf growth 96h 12µM
COc1cc(/C=N/N2C(=O)CSC2=S)ccc1O	Sm TGR block 5.6µM (no result: Pf growth 48h)
C=C(C)COc1ccc(-c2ncncc2-c2ccc(Cl)cc2)c(O)c1	Pf growth 48h 5.2µM, Pf growth 96h 2.3µM
Cc1ccc(NC(=O)Cc2ccsc2)cc1Cl	Cycloheximide cs 25.1, Shiga inhibitor 55.6
COc1ccc(C(=O)Nc2cccc(C)c2)cc1	Cycloheximide cs 28, Shiga inhibitor 61
CCOc1cccc(C2c3[nH]c4ccccc4c3CCN2C(=O)c2ccccc2F)c1 (stereo unspecified)	none (no result: Pf growth 48h, Cycloheximide cs, Shiga inhibitor, Pf growth 96h, NS1 function inh)
O=C(N/N=C/c1ccccn1)c1cc(-c2cccc3ccccc23)n[nH]1	Cycloheximide cs 13.3
CCCc1cc(NCc2ccccn2)n2nc(C)c(-c3ccccc3)c2n1	Pf growth 48h 2.6µM, Pf growth 96h 13µM
COc1ccc(C)cc1NC(=O)NC1CCCc2ccccc21 (stereo unspecified)	Pf growth 48h 11.7µM
c1ccc(-c2c(-c3ccccc3)n(Cc3ccco3)c3ncnc(NCCCn4ccnc4)c23)cc1	Pf growth 96h 2.08µM (no result: Pf growth 48h)
CCC(C)NC(=O)c1ccc(CNS(=O)(=O)c2ccc3c(c2)C(C)(C)C(=O)N3C)cc1 (stereo unspecified)	Pf growth 96h 9.3µM
Cc1cc(=O)[nH]c2nnc(-c3ccc(Br)cc3)n12	none
CC(C(=O)NC1C(=O)N2C(C(=O)O)=C(CSc3nnnn3C)CSC12)n1cc(Br)cn1 (stereo unspecified)	Sm TGR block 0.56µM (no result: NS1 function inh)
CCN(CC(=O)NC1CCS(=O)(=O)C1)S(=O)(=O)c1ccc(Cl)cc1C(F)(F)F (stereo unspecified)	none (no result: Cycloheximide cs, Shiga inhibitor, NS1 function inh)
Cc1nc(Nc2ccccc2F)c2oc3ccccc3c2n1	Cycloheximide cs 32, Shiga inhibitor 69
CSc1nc2ccc(NC(=O)c3ccc(Cl)s3)cc2s1	none
COc1ccccc1N1CCN(C(=O)CSc2nnc3c4ccccc4nc(Cc4ccccc4)n23)CC1	Pf growth 48h inconclusive
O=C(c1cccc(NS(=O)(=O)c2ccc(F)c(F)c2)c1)N1CCN(C(c2ccccc2)c2ccccc2)CC1	Pf growth 48h 13µM, Pf growth 96h inconclusive
CC(C)CNC(=O)C1CCCN(C(=O)NCc2ccccc2)C1 (stereo unspecified)	Pf growth 96h 4.65µM
COc1ccc(S(=O)(=O)N2CCN(Cc3cc(=O)n4ccccc4n3)CC2)cc1	Pf growth 96h inconclusive (no result: Cycloheximide cs, Shiga inhibitor, NS1 function inh)
CCOC(=O)c1c(-c2ccccc2)csc1NC(=O)c1ccc(S(=O)(=O)N2CC(C)OC(C)C2)cc1 (stereo unspecified)	Pf growth 48h 10µM, Pf growth 96h 9.3µM
CCCCNC(=O)C(c1ccc(OCC(=O)OC)c(C(=O)OC)c1)N(CCOC)C(=O)CCCCCN1C(=O)NC(c2ccc(-c3ccccc3)cc2)C(C(=O)OCc2ccccc2)=C1C (stereo unspecified)	Pf growth 48h 1.2µM, Pf growth 96h 1.7µM
Cc1ccc(NC(=O)C2C3C=CC4(O3)C2C(=O)N(CCCN2CCOCC2)C4C(=O)NC2CCCCC2)cc1Cl (stereo unspecified)	Pf growth 96h 2.1µM
CC(=O)Nc1ccc(C)c([N+](=O)[O-])c1	none
COc1cc(/C=N/Nc2nc(-c3ccc(S(=O)(=O)N(C)C)cc3)cs2)ccc1O	Pf growth 48h 2.1µM, Cycloheximide cs 13, Shiga inhibitor 50, Pf growth 96h 8.3µM, NS1 function inh inconclusive
O=[N+]([O-])c1ccc(NCCO)c2ncccc12	none
COc1ccc(NC(=O)CC2C(=O)N(c3ccccc3)C(=O)N2Cc2cccnc2)cc1 (stereo unspecified)	none (no result: Pf growth 48h, Cycloheximide cs, Shiga inhibitor, Pf growth 96h, NS1 function inh)
COc1ccc(-c2nn(-c3ccccc3)cc2/C=N/O)cc1OC	none
Cc1cccc(NC(=O)CSc2ncc3c(n2)-c2ccccc2N(Cc2ccc(F)cc2)S3(=O)=O)c1C	none (no result: Pf growth 48h, Cycloheximide cs, Shiga inhibitor, Pf growth 96h, NS1 function inh)
Cc1cc2[nH]c(=O)c(=O)[nH]c2cc1S(=O)(=O)Nc1cccc(C(F)(F)F)c1	none (no result: Pf growth 48h, Cycloheximide cs, Shiga inhibitor, Pf growth 96h, NS1 function inh)
COc1ccc(C)cc1NC(=O)CN1C(=O)CCc2cc(S(=O)(=O)N3CCOCC3)ccc21	none (no result: Pf growth 48h, Cycloheximide cs, Shiga inhibitor, Pf growth 96h, NS1 function inh)
COC(=O)C1=CN(C(C)C)C=C(C(=O)OC)C1c1cc2c(cc1Br)OCO2	Pf growth 48h inconclusive, Pf growth 96h 3.7µM
Cc1ccc(S(=O)(=O)N/N=C/c2ccc(O)c(O)c2)cc1[N+](=O)[O-]	Cycloheximide cs 45, Shiga inhibitor 128, Sm TGR block inconclusive
CCN1CCN(c2cc(C(C)C)nc3c(-c4ccccc4)c(C)nn23)CC1	Pf growth 48h inconclusive, Pf growth 96h 15µM
COc1cc(OC)cc(C(=O)NNC(=O)c2cc3c(s2)CCCC3)c1	none
CC(C)(C)C(=O)NCCn1ccc2ccccc21	Pf growth 48h inconclusive
COc1ccccc1CC(=O)Nc1ccc(-c2noc(COc3ccc(Cl)c(C)c3)n2)cc1	none (no result: Pf growth 48h)
C=CCn1c(C)cc(C(=O)COC(=O)COc2ccccc2C#N)c1C	none
COc1ccc(C/C(=N\OC(C)=O)c2ccc(OC)cc2)cc1	Cycloheximide cs 18.3
Cc1cc(C(=O)COC(=O)c2ccco2)c(C)n1Cc1ccco1	none (no result: NS1 function inh)
